Experimental data: PubChem BioAssay (NCI)
Compounds without any hit were thinned out: in the full panel of roughly 83,000, 20% have a hit.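 Plates (96-well) were seeded with cells, treated with compound at one concentration, and incubated for 48 hours before percent growth was determined.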 Activity calls are given as the source filed them. How the source made its calls: active means growth percent below 10; inactive means the rest.

System: HL-60(TB) leukemia
Assay: NCI-60 one-dose screen, 48 h (100 = growth as untreated, 0 = no growth, -100 = all killed)
Details: 10 µM unless noted

Row | SMILES | growth
1 | Cc1ccc(N(CC(=O)Nc2ccc(S(=O)(=O)N3CCC(N4CCCC4)CC3)cc2)S(=O)(=O)c2ccc(Cl)cc2)cc1 | -51.5% (active)
2 | O=C(CNC(=O)c1cccc2ccccc12)Nc1ccccc1Cc1ccccc1 | -15.9% [5 µM] (active)
3 | Oc1ccc(Br)cc1Sc1cc(Br)ccc1O | 27.9% (inactive)
4 | c1ccc(Nc2ncc3c(n2)-c2cccn2CC3)cc1 | 107% (inactive)
5 | CC(=O)O[C@@H]1C[C@]2(C(C)C)O[C@@]1(C)[C@@H]1CCC(C)=C1[C@@H]2OC(=O)/C=C/c1ccccc1 | 78.8% (inactive)
6 | Cc1cc2nc(NC(=O)CN3CCN(CCN4C(=O)c5cccc6cccc(c56)C4=O)CC3)sc2cc1C | 52.3% (inactive)
7 | O=C(O)c1cc2ccccc2cc1Nc1ccccc1 | 93.3% (inactive)
8 | C#CC#CC#CC#CC#CC#CC#CC#CCC1OCC(COC(=O)O[C@@H](C(=O)O[C@H]2C[C@@]3(O)[C@@H](OC(=O)c4ccccc4)[C@@H]4[C@]5(OC(C)=O)CO[C@@H]5C[C@H](O)[C@@]4(C)C(=O)[C@H](OC(C)=O)C(=C2C)C3(C)C)[C@@H](NC(=O)c2ccccc2)c2ccccc2)O1 (stereo partly specified) | 5.04% (active)
9 | O=C1CN(CO)C(=O)CN1CO | 107% (inactive)
10 | COc1ncc(-c2ccc3ncnc(Nc4cccc(Cl)c4)c3c2)cc1NS(=O)(=O)CCN1CCOCC1 | 23.9% (inactive)
11 | CNCCNc1nc2ccccc2c2c(=O)c3cc(OC)ccc3sc12 | -52.9% (active)
12 | COc1ccc2c(/C=C3/C(=O)NC(=S)NC3C)cc(=O)oc2c1 (stereo unspecified) | 90.5% (inactive)
13 | Cc1ccc(NC(=O)C2CCC(CN3CCN(C)CC3)CC2)cc1Nc1nccc(-c2cccnc2)n1 (stereo unspecified) | 110% (inactive)
14 | CN(C)c1ccc2nc3ccc(=N)cc-3sc2c1 | -28.5% (active)
15 | CCN(CC)c1ccc(/C=N/NC(=O)CSc2nc3ccccc3c(=O)n2CCc2ccc(S(N)(=O)=O)cc2)c(O)c1 | -18.7% (active)
16 | CCCCc1nc(Cl)c(C2CC(c3ccc(S(N)(=O)=O)cc3)=NN2c2ccc(C#N)cc2)[nH]1 (stereo unspecified) | 92.7% (inactive)
17 | COc1ccc(/C(C)=C(\c2ccc(OCCN3CCOCC3)cc2)c2ccc(OC(=O)C3CCCCC3)cc2)cc1 | 126% (inactive)
18 | COc1cc2c(cc1OC)C(C)N(S(N)(=O)=O)CC2 (stereo unspecified) | 72.2% (inactive)

Row | SMILES | growth
19 | COc1ccc(OC)c(C(=O)c2oc3ccc(Br)cc3c2N)c1 | -10.2% (active)
20 | O=C(CI)NCCNc1cccc2c(S(=O)(=O)O)cccc12 | 105% (inactive)
21 | C=CCOC1=CC(=O)c2ccccc2C1=O | 41.6% (inactive)
22 | CCOc1c(Br)cc(C2C(C(=O)OC)=CN(C)C=C2C(=O)OC)cc1OC | 35.5% (inactive)
23 | CCC1=CC2CN(C1)Cc1c([nH]c3ccccc13)[C@@](C(=O)OC)(c1cc3c(cc1OC)N(C)[C@H]1[C@@](O)(C(=O)OC)[C@H](OC(C)=O)[C@]4(CC)C=CCN5CC[C@]31[C@@H]54)C2 (stereo partly specified) | -15.6% (active)
24 | O=c1ncc(-c2ccc(C(F)(F)F)cc2)c(NC2CCCCCC2)[nH]1 | 23.3% (inactive)
25 | Nc1ccc(-c2cc3c(NCc4ccccc4)ncnc3s2)cc1 | 85.5% (inactive)
26 | O=C(CN1CCN(c2cc3c(cc2F)c(=O)c(C(=O)O)cn3C2CC2)CC1)Nc1ccc(C(=O)/C=C/c2ccccc2)cc1 | 40.9% (inactive)
27 | O=C1Nc2ccccc2/C1=C\c1nc(-c2ccccc2)n2ccccc12 | 85.6% (inactive)
28 | Cc1cc(C)c2nc(Nc3nc(C)c(C)c(=O)[nH]3)nc(C)c2c1 | -10.2% (active)
29 | O=C(CSc1nnc(-c2ccccc2)o1)Nc1ccc(C(=O)/C=C/c2ccccc2)cc1 | 71% (inactive)
30 | CNCc1cccc2c1OCCOCCOCCC(C)S(=O)(=O)c1ccc(cc1)-c1cnc(N)c(n1)C(=O)N2 (stereo unspecified) | -34.8% (active)
31 | O=C(CCCCl)NNc1nccc(Nc2ccc(S(=O)(=O)Nc3ccncc3)cc2)n1 | 127% (inactive)
32 | CCN1C(=O)N(CC)C2C1NN=C1SCC(=O)N12 (stereo unspecified) | 99.1% (inactive)
33 | Cc1cccnc1NC1OC(=O)c2ccccc21 (stereo unspecified) | 100% (inactive)
34 | Clc1ccc(/C=C/c2ccccn2)c(Cl)c1 | 86% (inactive)
35 | COc1cc2c(Nc3ccc(S(N)(=O)=O)cc3)ncnc2c(OC)c1OC | 91.5% (inactive)
36 | CCCCCCCC(=O)SCC/C=C/[C@@H]1CC(=O)NCc2cc(ccn2)C2=N[C@@](C)(CS2)C(=O)N[C@@H](C(C)C)C(=O)O1 | 22.6% (inactive)
